Test results from PubChem BioAssay AID1851 (National Center for Advancing Translational Sciences (NCATS), 2009).
The whole screen tested about 16,000 compounds, of which about 5,700 (36%) were called active. Not shown: some 24% with an inconclusive outcome. The list shows a part of the results. A number with no mark means an inactive call. Calls follow the shape of the dose curve; as a rule, active = well fitted curve in the direction sought with a large enough effect; inconclusive = small, poorly fitted or top-dose-only effect, or effect the other way; inactive = no such curve, though single readings can be large or run the other way.

Target: Cytochrome P450 1A2 (Homo sapiens) (UniProt P05177)
Assay: Cytochrome panel assay with activity outcomes
Conditions: recombinant CYP, pro-luciferin dealkylation, luminescence, p450-cyp1a2; series mostly up to 57.1 µM
% is scaled to controls: 0 for no effect and ±100 for the full control effect.

Chain of Cytochrome P450 1A2 (Homo sapiens) (P05177 whole entry, looked up): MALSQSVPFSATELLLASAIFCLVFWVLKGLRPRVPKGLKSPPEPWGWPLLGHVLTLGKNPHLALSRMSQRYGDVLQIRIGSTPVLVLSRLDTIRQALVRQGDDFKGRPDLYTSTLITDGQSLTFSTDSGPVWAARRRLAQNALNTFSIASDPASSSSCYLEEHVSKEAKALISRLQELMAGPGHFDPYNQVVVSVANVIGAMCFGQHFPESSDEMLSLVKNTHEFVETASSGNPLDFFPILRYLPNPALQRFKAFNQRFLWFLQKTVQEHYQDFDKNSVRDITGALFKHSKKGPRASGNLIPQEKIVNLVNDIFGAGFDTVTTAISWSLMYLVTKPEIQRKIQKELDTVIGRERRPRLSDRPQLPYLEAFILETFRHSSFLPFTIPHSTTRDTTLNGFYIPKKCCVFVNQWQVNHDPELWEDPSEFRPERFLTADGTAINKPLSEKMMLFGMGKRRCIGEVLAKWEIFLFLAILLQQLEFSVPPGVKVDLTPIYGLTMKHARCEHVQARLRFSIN

Row | SMILES | AC50 | activity, negative = inhibition
1 | O=C(N/N=C/C1C(c2ccccc2)C1(Cl)Cl)c1cccc(Br)c1 (stereo not given) | 2 µM (active) | –
2 | C/C(CCN1CCCCc2nc(C)c(C)cc21)=N\OC[C@@H](O)[C@@H]1O[C@@H]2OC(C)(C)O[C@@H]2[C@H]1O | – | -3.55% [at 11.4 µM]
3 | Cc1noc(C)c1-c1nccc(NCc2ccccc2)n1 | 0.794 µM (active) | –
4 | C=CCNc1nc(-c2ccc(Cl)cc2)cs1 | 2.24 µM (active) | –
5 | CS(=O)(=O)Nc1cccc(-c2ccc3ncnc(Nc4ccccc4)c3c2)c1 | 1 µM (active) | –
6 | O=c1[nH]c(=O)n(Cc2ccco2)c2c1C(C(F)(F)F)(C(F)(F)F)N=C(CCC1CCCCC1)N2 | inactive | –
7 | CCCNC(=O)OC[C@H]1O[C@@H](CCO/N=C\[C@@H](NS(=O)(=O)c2ccc(C)cc2)[C@H](C)/C=C\CC(=O)OC)C=C[C@@H]1Oc1ccc(OC)cc1 | – | 2.17% [at 11.4 µM]
8 | O=C(N/N=C/c1ccc(O)cc1)c1csc2ccccc12 | 11.2 µM (active) | –
9 | CCN(CC)CCNC(=O)c1ccc(Cl)c(S(=O)(=O)Nc2ccccc2OC)c1 | inactive | –
10 | NCCOB(c1ccccc1)c1ccccc1 | 15.8 µM (active) | –
11 | C[C@@H](C(=O)Nc1ccc2ccccc2c1)[C@@H]1C[C@@]1(C)[C@@H](N)c1ccccc1 | 15.8 µM (active) | –
12 | COCCOC(=O)C1=C(C)NC(=O)N(C(C)=O)C1c1ccc(Cl)cc1 (stereo not given) | inactive | –
13 | O=C(c1ccccc1)[C@@H]1O[C@H]1c1ccc(-c2ccccc2)cc1 | 6.31 µM (active) | –
14 | COC(=O)[C@H](CCSC)NC(=O)C/C=C\[C@@H](C)[C@@H](CO)OC | – | -1.07% [at 11.4 µM]
15 | CC(C)(C)NC(=O)CSC(=Nc1ccc(F)cc1)NC#N | 2.51 µM (active) | –
16 | Cc1cccc(Cn2cnc3c(NS(C)(=O)=O)c(C)c(C)cc32)c1 | 3.16 µM (active) | –
17 | NS(=O)(=O)c1ccc(N=Nc2nc3[nH]c(=O)[nH]c(=O)c3[nH]2)cc1 | – | -13.4% [at 11.4 µM]
18 | COc1ccccc1CNc1ccnc(-c2ccccc2C(F)(F)F)n1 | 10 µM (active) | –
19 | CC(C)Cn1c(-c2ccc(Cl)cc2)cnc1SCC(=O)N1CCOCC1 | 12.6 µM (active) | –
20 | CC(=O)N1CCC2(CCCN(c3ccccc3)C2)CC1 | inactive | –
21 | Cc1ccc(NC(=O)N/C=C/c2ccco2)cc1C | 7.08 µM (active) | –
22 | COc1ccc2c(c1)-c1ccccc1S(=O)(=O)N2C(C)=O | 20 µM (active) | –
23 | Cc1noc(C)c1C(=O)N1CCC2(CCCN(c3ccccc3)C2)CC1 | inactive | –

Row | SMILES | AC50 | activity, negative = inhibition
24 | N/N=C1/c2ccccc2N[C@H]1OC(=O)Nc1cccc(Cl)c1 | 0.794 µM (active) | –
25 | COc1ccc(C(=O)n2nc(-c3ccccc3)nc2SC)cc1 | 0.562 µM (active) | –
26 | CCN(CC)c1ccc(SS(=O)(=O)O)cc1 | inactive | –
27 | O=C1COc2ccccc2CN1 | inactive | –
28 | CC1(C)OC(=O)NC1=O | inactive | –
29 | CCS(=O)(=O)c1ccc2c(c1)N(S(C)(=O)=O)CC(C(=O)NCCOC)O2 (stereo not given) | inactive | –
30 | COC(=O)C(Cc1c[nH]c2ccccc12)NC(=O)C(C)C (stereo not given) | inactive | –
31 | Cc1ccc(C(=O)NC(=S)NCC2CCCO2)cc1 (stereo not given) | 7.08 µM (active) | –
32 | O=C(O)CCc1nc(-c2ccccc2-n2cccc2)no1 | – | -17.3% [at 2.29 µM]
33 | COc1ccc(S(=O)(=O)N2CCCN(CC(=O)Nc3ccc(OC)c(Cl)c3)CC2)cc1 | 1.41 µM (active) | –
34 | N=C(N)SCCN | inactive | –
35 | COc1ccc(C(=O)O/N=C/c2ccc(S(=O)c3ccc(Cl)cc3)nc2)cc1 (stereo not given) | inactive | –
36 | CC(C)(C)NC[C@H](O)COc1cccc2[nH]c(=O)[nH]c12 | inactive | –
37 | CCOc1ccc(N2C(=O)/C(=C/c3cccs3)N(CC(=O)OC)C2=S)cc1 | inactive | –
38 | O=C(NCCc1c[nH]c2ccccc12)C1CCN(c2nnc(N3CCCC3=O)s2)CC1 | 20 µM (active) | –
39 | COc1ccc(NC(=O)N2CC3(CCN(C(=O)c4c(C)noc4C)CC3)C2)cc1 | inactive | –
40 | Cc1ccc(/C=C2\OC(=O)c3ccccc32)cc1 | 0.794 µM (active) | –
41 | Cc1ccc(-c2nn(-c3ccccc3)cc2/C=N/NS(=O)(=O)c2ccccc2)cc1 | 4.47 µM (active) | –
42 | O=C(Nc1nnc(SCc2c(Cl)cccc2Cl)s1)C1CCCO1 (stereo not given) | 17.8 µM (active) | –
43 | O=c1c2ccccc2nc2n1CCc1c-2[nH]c2ccccc12 | 0.316 µM (active) | –
44 | CN(C)C(=O)c1ccc(-c2ccc3ncnc(Nc4ccc(F)cc4)c3c2)cc1 | 20 µM (active) | –
45 | CCCCCCCCCCCCC/C=C\[C@@H](O)[C@H](CO)NC(C)=O | 20 µM (active) | –
46 | COc1ccc(Cc2nc3ccc(S(=O)(=O)N4CCOCC4)cc3[nH]2)cc1OC | inactive | –

Row | SMILES | AC50 | activity, negative = inhibition
47 | CCN1CCC[C@H]1CNC(=O)c1c(OC)ccc(Br)c1OC | inactive | –
48 | O=C1Nc2ccc([N+](=O)[O-])cc2C1(O)N1CCCCCC1 (stereo not given) | inactive | –
49 | Cc1cc(NC(=O)c2ccco2)ccc1-n1cnnn1 | 14.1 µM (active) | –
50 | CNC(=S)N1CCN(c2ccccc2OC)CC1 | 7.08 µM (active) | –
51 | O=C(c1ccccc1)c1ccc2nc(-c3ccc(NC(=O)c4ccccc4Br)cc3)[nH]c2c1 | 8.91 µM (active) | –
52 | C[C@@](N)(C(=O)O)c1ccc(S(=O)(=O)O)cc1 | inactive | –
53 | NCCCNCCCCNCCCN | inactive | –
54 | CCOc1ccc(-n2c(=O)[nH]cc(C(=O)N3CCCc4ccccc43)c2=O)cc1 | inactive | –
55 | CCN(CC)CCNC(=O)c1cc(S(C)(=O)=O)ccc1OC | inactive | –
56 | COc1ccc(/C=N/N(C(C)=O)c2nc(-c3ccc(C)cc3)cs2)cc1 | 1.58 µM (active) | –
57 | COC(=O)C(NNc1ccccc1)(NC(=O)c1ccccc1F)C(F)(F)F (stereo not given) | inactive | –
58 | COc1ccc(-c2nc3cnc(N4CCNCC4)nc3n(Cc3ccc(F)cc3)c2=O)cc1 | inactive | –
59 | CC(=O)Nc1ccc(N2CCCCC2)c(C(=O)Nc2cccc(C)c2)c1 | 14.1 µM (active) | –
60 | CCOC(=O)C1=C(N)n2c(s/c(=C/c3ccccc3)c2=O)=C(C(=O)OCC)C1c1ccccc1 (stereo not given) | inactive | –
61 | O=C(c1csnn1)N1CCC[C@@]2(CCN(c3ccccn3)C2)C1 | inactive | –
62 | O=c1c2ccccc2nc2n1C(CSc1ccc(F)cc1)CN2 (stereo not given) | inactive | –
63 | CC(C)n1nnnc1-c1cc(Cl)cc(Cl)c1 | 8.91 µM (active) | –
64 | CCOc1cc(/C=N/n2cnnc2)c(Br)cc1O | 10 µM (active) | –
65 | Cc1cc2c(nc1C)CCCN2C[C@H](C)O/N=C1/[C@H]2O[C@@H]2[C@@H](O)[C@H]2[C@H]1CCn1c(=O)n(-c3ccccc3)c(=O)n12 | – | 2.9% [at 11.4 µM]
66 | CC(C)(C)c1ccc(C(=O)c2c[nH]c(C(=O)NCCCn3ccnc3)c2)cc1 | 5.62 µM (active) | –
67 | Cc1ccc2[nH]c3nc(CCCn4ccnc4-c4ccccc4)nnc3c2c1 | – | -11.9% [at 11.4 µM]
68 | CC(C)c1ccc(O)c(NC(=O)c2ncn[nH]2)c1 | 15.8 µM (active) | –
69 | N#C/C(=C\Nc1ccccn1)C(=O)c1ccco1 | – | -22.9% [at 11.4 µM]

Row | SMILES | AC50 | activity, negative = inhibition
70 | C[C@@H]1O[C@@H](O)[C@@H](O)[C@H](O)[C@H]1O | – | -2.48% [at 11.4 µM]
71 | COC(=O)[C@@H]1[C@@H](O)[C@]2(O)c3ccccc3O[C@]2(c2ccccc2)[C@H]1c1ccccc1 | – | -6.42% [at 11.4 µM]
72 | CCOc1ccc(NC2=NCC(=O)N2Cc2cccs2)cc1 | 22.4 µM (active) | –
73 | O=C(N=NC(=O)c1ccc2c(O)n(C3CCCCC3)c(O)c2c1)c1cccnc1 | inactive | –
74 | Clc1ccccc1-c1nc(-c2ccccc2)n[nH]1 | 1 µM (active) | –
75 | Cc1cnc(CNc2nc(-c3ccoc3)nc3ccccc23)cn1 | 2 µM (active) | –
76 | N=C1CCC[C@@H]1C(=S)SCCC(N)=O | 3.16 µM (active) | –
77 | COc1ccccc1CNc1ncncc1-c1cccnc1 | 0.794 µM (active) | –
78 | COc1ccccc1-c1cncnc1-n1ccnc1 | 12.6 µM (active) | –
79 | CC(C)NC(=O)N1CCCC2(CCN(C(=O)c3ccncc3)CC2)C1 | inactive | –
80 | CC(C)=NOC[C@@H](O)[C@@H]1O[C@@H]2OC(C)(C)O[C@@H]2[C@H]1O | – | -4.07% [at 11.4 µM]
81 | CCNc1ncc2ncc(=O)n(C3CC3)c2n1 | 3.16 µM (active) | –
82 | Cc1cccc(Sc2c([N+](=O)[O-])ncn2C)n1 | inactive | –
83 | CCC/C=C(\CCC)C(NC(=O)C(C)(C)C)c1ccc(C(=O)OC)cc1 (stereo not given) | inactive | –
84 | Cc1nc2ccccc2n1CC(=O)N/N=C\c1ccccn1 | inactive | –
85 | Cn1cc(C(=O)c2ccc(Cl)cc2Cl)cc1C(=O)O | inactive | –
86 | S=C1NC2=C(C(c3ccc(Br)cc3)N1)N1CCC2CC1 (stereo not given) | inactive | –
87 | Cc1ccc(C(=O)Nc2cc(Cl)ccc2OC(=O)c2ccc(C)cc2)cc1 | 10 µM (active) | –
88 | N[C@H](CCC(=O)NCS(=O)(=O)O)C(=O)O | inactive | –
89 | C=C(C)CNCCN | – | 2.24% [at 2.29 µM]
90 | S=C(S)NCCN1CCNCC1 | – | -7.09% [at 11.4 µM]
